# ELG1 repair inh = ELG1-dependent DNA repair inhibition. Potency, µM (top dose mostly 46.1 µM), without a hit: at the top dose activity change, negative = inhibition, most hits filed as inhibitors. 330,000 compounds, 2.3% hits. HEK293T ELG1-luciferase reporter, luminescence, 16 h; DNA damage induced by 5-fluorouridine. AID 504467; further: on the % scale 0 is the no-effect control and ±100 the full control effect; nearly all actives have a fitted effect of over 55% in size
#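 DMSO vehicle served as the neutral condition. Each well held 2,000 cells given 5-fluorouridine plus compound; after 16 hr at 37 °C/5% CO2, ONE-Glo was added and luciferase measured 30 min later.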
# SW480 rereplic = inducers of DNA re-replication in SW480 colon cancer cells; 340,000 compounds, 1.8% hits; SW480 DNA re-replication, Hoechst DNA content imaging, 48 h; Potency, µM (doses to about 46.1 µM), inactives show at the highest dose re-replication activation, actives largely listed as activators; further: % of control where 0% means no effect; nearly all actives have a fitted effect of over 55% in size
#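 Quantitative HTS format with DMSO vehicle controls; 48 hr drug incubation at 37 C, then 40 min Hoechst staining and scanning imager measurement at 405 nm excitation.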
# VP16 counter = Gal4-VP16 reporter inhibition counter-screen | 310,000 compounds, 3.5% hits | Potency, µM (top dose mostly 53.6 µM), for the others: at the top dose activity, negative = inhibition, most hits filed as inhibitors | Drosophila S2 Gal4-VP16 UAS-luciferase, luminescence, 20 h;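 further: Gal4-VP16 expression switched on by copper sulfate through the metallothionein promoter; on the % scale 0 is the no-effect control and ±100 the full control effect; nearly all actives have a fitted effect of over 50% in size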
# MCF10A rerep = DNA re-replication induction in MCF 10a cells. Potency, µM (doses to about 46.1 µM), without a hit: top-dose activity, positive = re-replication, most hits filed as activators. 350,000 compounds, 2.9% hits. AID 624296. MCF 10A DNA re-replication, Hoechst nuclear intensity, 48 h; further: % of control where 0% means no effect; nearly all actives have a fitted effect of over 50% in size
# RORgamma inh = blocks mouse ROR gamma transcriptional activity | P51450 | Potency, µM (series often up to 53.6 µM), without a hit: top-dose activity change, negative = inhibition, actives largely listed as inhibitors | 310,000 compounds, 5.4% hits | Drosophila S2 Gal4-RORgamma UAS-luciferase reporter, 20 h; further: on the % scale 0 is the no-effect control and ±100 the full control effect; nearly all actives have a fitted effect of over 60% in size
# Target sequence (P51450 whole entry, looked up, the tested form may be a part): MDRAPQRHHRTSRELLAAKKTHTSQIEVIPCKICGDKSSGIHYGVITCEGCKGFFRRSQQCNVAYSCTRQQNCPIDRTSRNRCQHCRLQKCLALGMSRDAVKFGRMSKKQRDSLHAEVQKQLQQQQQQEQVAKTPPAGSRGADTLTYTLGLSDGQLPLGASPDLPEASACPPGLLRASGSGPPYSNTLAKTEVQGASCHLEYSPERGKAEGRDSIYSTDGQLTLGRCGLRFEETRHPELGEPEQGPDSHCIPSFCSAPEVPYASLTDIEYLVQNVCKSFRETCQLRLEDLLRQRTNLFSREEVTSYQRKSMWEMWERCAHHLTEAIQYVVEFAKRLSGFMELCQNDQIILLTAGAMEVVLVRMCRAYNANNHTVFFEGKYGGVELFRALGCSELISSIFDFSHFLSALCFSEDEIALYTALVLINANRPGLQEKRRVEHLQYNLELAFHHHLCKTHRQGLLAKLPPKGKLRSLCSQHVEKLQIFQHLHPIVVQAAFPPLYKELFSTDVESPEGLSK
#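 Read-out: Photinus luciferase luminescence; inhibitors lower reporter signal. Insect Schneider cells with Gal4-ROR gamma fusion under metallothionein promoter, UAS reporter; 700 uM final copper sulfate induction, 20 hr, ambient temperature.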
# The depositor's hits bear a star; u = inconclusive; x = no result shown; [ ] = another dose, or the depositor's remark. Compounds with a hit are over-represented: about 10% of the library has one in this group of screens. The call rests on the fitted dose curve; in most records, active means well fitted curve in the direction sought with a large enough effect; inconclusive means small, poorly fitted or top-dose-only effect, or another doubt; inactive means no such curve, though single readings can be large; an effect the other way counts as inactive or inconclusive. Potency means the concentration at half of the fitted maximal effect.
SMILES,ELG1 repair inh,SW480 rereplic,VP16 counter,MCF10A rerep,RORgamma inh
COc1ccc(CN2CSC(=S)N(Cc3ccc(OC)cc3)C2)cc1,-28%,u,18µM*,u,6.3µM*
CSCCC(NS(=O)(=O)c1ccc(Cl)cc1)C(=O)OCc1cccc(Cl)c1 (centres undefined),-25%,u,-13%,u,28%
CCn1c(-c2sc(-c3ccccc3)nc2C)n[nH]c1=S,14%,14%,u,12%,3.5µM*
CC1CCN(S(=O)(=O)c2ccc(C(=O)Nc3nnc(-c4ccncc4)o3)cc2)CC1,u,16µM*,4µM*,u,1.1µM*
CCCOc1cccc(-c2cc(-c3n[nH]c(=S)n3CC)c3ccccc3n2)c1,-16%,u,-20%,u,1.3µM*
COc1nc(C)ccc1-c1noc(-c2cccnc2)n1,u,u,-4%,u,14µM*
O=S(=O)(c1ccc(-c2csc(-c3cccnc3)n2)cc1)N1CCCC1,-27%,u,8%,-179%[0.0737 µM],33%
Cc1ccccc1N1C(=O)CC(N(O)c2ccccc2)C1=O (centres undefined),u,-5%,4%,4%,0%
Cc1ccc(C)c(N=Nc2nc3ccccc3n2C)c1,u,u,8.9µM*,u,3.2µM*
CC(=O)Nc1ccc(S(=O)(=O)N(C)Cc2ccccc2)cc1,0%,-4%,25%,2%,u
CCC(C)NC(=O)c1ccc(N2CC3CC(C2)c2cccc(=O)n2C3)c(NC(=O)c2ccc(Br)o2)c1 (centres undefined),-5%,1%,9%,0%,-1%
CCOc1ccc(S(=O)(=O)N(CC)CC(=O)NCc2ccco2)cc1C,-15%,-1%,-10%,2%,-1%
CN1CCN(C(=O)c2cc3cc(Cl)ccc3[nH]2)CC1,15%,3%,7%,3%,14%
COc1ccc(-n2nnnc2SCC(=O)Nc2ccccc2F)cc1,u,-7%,0%,-2%,26%
O=S(=O)(c1ccccc1)N1N=C(c2cccs2)CC1c1ccc(F)cc1 (centres undefined),-1%,u,-18%,0%,34%
C=CCC[C@H](Cc1ccc(F)cc1)C(=O)OC[C@@H](Cc1c[nH]c2ccccc12)NC(=O)[C@@H](CC=C)CC(=O)N(CCO)Cc1ccccc1,26µM*,u,x,u,x
Cc1ccccc1C(=O)N/N=C/c1ccc([N+](=O)[O-])s1,u,u,2µM*,-12%,1.8µM*
O=c1nc(N2CCOCC2)ccn1-c1nc(-c2ccccc2)sc1-c1ccccc1,6%,25%,-6%,6%,u
COc1ccc(-n2c(-c3ccc(Cl)cc3Cl)n[nH]c2=S)c(OC)c1,-2%,-1%,6.3µM*,22%,4µM*
O=C(COC(=O)c1cc(=O)c2ccccc2o1)Nc1ccccc1F,1%,-9%,x,-18%,x
OC1(c2ccccc2)c2ccccc2-c2ncccc21 (centres undefined),7%,-5%,9%,17%,7%
Cc1ccc(-n2c(C3CC3c3ccc(Cl)cc3)n[nH]c2=S)cc1 (centres undefined),1%,u,5.6µM*,u,2.8µM*
COc1cc(/C=C2/C(=N)N3C=CSC3=NC2=O)ccc1OCCCOc1cc(C)ccc1C,24%,10%,11µM*,u,10µM*
N[C@@H](CSCCCO)C(=O)O,x,1%,2%,8%,-18%[10 µM]
CCOc1ccc2nc(NC(=O)c3ccoc3C)sc2c1,u,-5%[9.22 µM],11µM*,21%,u
SMILES,ELG1 repair inh,SW480 rereplic,VP16 counter,MCF10A rerep,RORgamma inh
Cc1cccc(C)c1OCc1n[nH]c(=S)n1-c1ccccc1,-2%,20%,u,23%,1.3µM*
CCN(C(=O)COc1ccc(C)nc1[N+](=O)[O-])C1CCS(=O)(=O)C1 (centres undefined),-7%,0%,-11%,7%,-15%
O=c1c2ccccc2nc(/C=C/c2cc(Br)ccc2O)n1CCO,x,u,x,15µM*,x
COc1nc(N/N=C/c2ccc(-c3ccccc3[N+](=O)[O-])o2)nc(N2CCOCC2)n1,u,u,-20%,10µM*,13%
CC(C)C1=NN2C(=N)CC(=O)N=C2S1,u,2%,-1%,16%,-24%
CN(Cc1ccccc1)S(=O)(=O)c1ccc(NC(=S)NC(=O)C(C)(C)C)cc1,u,0%,u,16%,13µM*
Oc1ccccc1/C=N/Nc1cc(N2CCCC2)nc(N2CCCC2)n1,u,u,u,18µM*,11µM*
COc1ccc(-c2nn3c(C4CCCCC4)nnc3s2)cc1OC,u,-2%,-21%,5%,-6%
Cc1cc(C(=O)N/N=C/c2c(C)[nH]n(-c3ccccc3)c2=O)n[nH]1,7%,-3%,u,-1%,10µM*
O=C(CCCn1c(=S)[nH]c2cc3c(cc2c1=O)OCO3)N1CCN(c2ncccn2)CC1,15µM*,-8%,-21%,3%,16µM*
COCCN1CCN(C(=O)c2ccc3oc(CCc4ccccc4)nc3c2)CC1,u,-7%,-13%,1%,14%
Cc1cc(C)c(O)c(NC(=S)NC(=O)Cc2ccccc2)c1,-12%,-9%,5.6µM*,5%,10µM*
CCOC(=O)c1cc(C)sc1NC(=O)C(c1ccccc1)c1ccccc1,8%,0%,-7%,26µM*,u
Cc1cc(Cl)c(S(=O)(=O)N2CCCC2)cc1OCC(=O)NC1CCCCC1,13µM*,1%,u,9%,u
O=C(CSc1nnc(-c2c[nH]c3ccccc23)o1)N(Cc1ccccc1)c1ccc(F)cc1,21µM*,-8%,-8%,12%,u
O=C(NCCC1CCCCN1S(=O)(=O)c1ccc(F)cc1)C(=O)NCC1CCCO1 (centres undefined),-9%,-3%,x,10%,x
Cc1ccc(CNC(=O)CC(C)S(=O)(=O)c2ccc3c(c2)NC(=O)C(C)S3)cc1 (centres undefined),u,3%,u,1%,6%
Cc1ccc(C(=O)NC(=S)Nc2ccccc2C(F)(F)F)cc1C,12%,-11%,13µM*,u,2.5µM*
COc1ccccc1CC1S/C(=N/N=C/c2ccco2)NC1=O (centres undefined),-5%,u,7.1µM*,17%,2.2µM*
O=C(NCc1ccccc1Cl)C1=CC=CN2CCS(=O)(=O)N=C12,u,9%,x,10%,x
Cc1ccc(C(=O)/C=C/c2ccc(-c3ccccc3[N+](=O)[O-])o2)cc1,2%,-1%,-1%,-2%,u
COc1ccc(C(=O)OCC(=O)N2CCN(S(=O)(=O)c3ccc(C)cc3)CC2)cc1[N+](=O)[O-],x,-4%,x,2%,x
COc1ccc(/C=N/Nc2cc(C)nc(N3CCOCC3)n2)cc1OC,3%,-3%,-2%,0%,-5%
COc1ccc(NC(=O)N2CCN(c3nc(-c4cccc(OC)c4)cs3)CC2)cc1,18µM*,-5%,0%,u,u
